# Assay results from the supplement of paper PMC11732987, “Enantioselective OTUD7B fragment discovery through chemoproteomics screening and high-throughput optimisation” (Communications Chemistry, 2025).
# A number with no mark means an inactive call.
# How the values were obtained:
# Test in all cases: log2 ratio of Biotin-Ahx-Ub-VS probe labelling (fragment/DMSO); higher = less target engagement (more negative = stronger competition), active = hit call of the paper (q ≤ 0.05, log2 ratio ≤ -1)
# Details in all cases: compound concentration: 200 uM; treatment time: 3 h
# OTUD6B = biological target: T1, OTUD6B (UniProt Q8N6M0)
# T1 sequence (whole entry): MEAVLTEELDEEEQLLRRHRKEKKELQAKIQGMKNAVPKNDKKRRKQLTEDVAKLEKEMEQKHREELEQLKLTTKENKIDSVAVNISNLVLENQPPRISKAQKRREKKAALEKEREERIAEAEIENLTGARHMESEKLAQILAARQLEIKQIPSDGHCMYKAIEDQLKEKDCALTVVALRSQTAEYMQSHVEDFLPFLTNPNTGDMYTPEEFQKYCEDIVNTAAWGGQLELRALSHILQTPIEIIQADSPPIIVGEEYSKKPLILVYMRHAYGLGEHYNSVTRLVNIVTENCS
# In short: (§1)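 In triplicate, 495 µg of HEK293T lysate per sample was incubated with fragment at 200 µM or vehicle for 3 h. Biotin-Ahx-Ub-VS was then added to 0.5 µM final for 1 h, and labelled DUBs were captured with NeutrAvidin, digested with LysC and trypsin, and measured by diaPASEF LC-MS/MS. Data are average log2 fragment/vehicle ratios by unpaired t-test from global-median-normalised Spectronaut label-free quantities, restricted to proteins with ≥2 unique peptides.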
# OTUD7B = biological target: T2, OTUD7B (UniProt Q6GQQ9)
# T2 sequence (whole entry): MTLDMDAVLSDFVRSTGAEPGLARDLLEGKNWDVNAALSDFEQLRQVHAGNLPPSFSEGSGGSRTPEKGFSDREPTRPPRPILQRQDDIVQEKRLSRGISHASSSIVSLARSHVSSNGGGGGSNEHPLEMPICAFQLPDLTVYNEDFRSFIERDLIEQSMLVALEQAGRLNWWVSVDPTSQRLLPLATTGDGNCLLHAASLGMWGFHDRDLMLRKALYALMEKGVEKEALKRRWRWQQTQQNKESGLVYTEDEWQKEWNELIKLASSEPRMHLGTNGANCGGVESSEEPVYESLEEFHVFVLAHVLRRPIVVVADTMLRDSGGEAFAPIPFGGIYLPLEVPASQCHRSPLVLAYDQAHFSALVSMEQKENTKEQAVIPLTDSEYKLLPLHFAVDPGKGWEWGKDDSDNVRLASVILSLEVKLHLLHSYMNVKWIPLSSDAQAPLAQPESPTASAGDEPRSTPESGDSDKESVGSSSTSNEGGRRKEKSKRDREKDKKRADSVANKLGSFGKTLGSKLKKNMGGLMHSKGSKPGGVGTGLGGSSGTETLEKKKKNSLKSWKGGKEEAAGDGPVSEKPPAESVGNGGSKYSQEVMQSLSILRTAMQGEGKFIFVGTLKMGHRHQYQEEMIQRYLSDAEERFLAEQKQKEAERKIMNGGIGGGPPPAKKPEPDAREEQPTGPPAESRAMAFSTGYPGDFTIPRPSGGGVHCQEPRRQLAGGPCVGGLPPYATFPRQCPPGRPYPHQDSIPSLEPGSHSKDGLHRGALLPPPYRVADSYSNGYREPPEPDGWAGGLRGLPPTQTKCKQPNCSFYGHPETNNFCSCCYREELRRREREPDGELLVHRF
# In short: as §1
# PRPF8 = PRPF8 (UniProt Q6P2Q9)
# In short: as §1
# PSMD7 = biological target: T3, PSMD7 (UniProt P51665)
# T3 sequence (whole entry): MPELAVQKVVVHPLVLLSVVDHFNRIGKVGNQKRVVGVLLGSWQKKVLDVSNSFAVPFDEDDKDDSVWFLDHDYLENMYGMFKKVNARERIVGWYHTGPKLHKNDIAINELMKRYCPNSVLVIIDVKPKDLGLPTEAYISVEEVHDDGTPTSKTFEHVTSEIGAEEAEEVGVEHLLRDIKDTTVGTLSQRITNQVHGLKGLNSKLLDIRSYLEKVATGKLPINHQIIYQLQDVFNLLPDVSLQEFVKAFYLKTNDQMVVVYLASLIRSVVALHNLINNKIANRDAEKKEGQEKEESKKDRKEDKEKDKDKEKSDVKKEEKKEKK
# In short: as §1
# UCHL1 = UCHL1 (UniProt P09936)
# In short: as §1
# UCHL3 = biological target: T4, UCHL3 (UniProt P15374)
# T4 sequence (whole entry): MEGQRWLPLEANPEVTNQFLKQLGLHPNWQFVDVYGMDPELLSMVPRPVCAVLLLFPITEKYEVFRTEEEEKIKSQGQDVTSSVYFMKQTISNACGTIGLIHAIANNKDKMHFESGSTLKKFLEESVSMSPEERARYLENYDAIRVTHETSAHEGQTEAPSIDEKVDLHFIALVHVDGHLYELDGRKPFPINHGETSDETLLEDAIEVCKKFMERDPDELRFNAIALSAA
# In short: as §1
# UCHL5 = biological target: T5, UCHL5 (UniProt Q9Y5K5)
# T5 sequence (whole entry): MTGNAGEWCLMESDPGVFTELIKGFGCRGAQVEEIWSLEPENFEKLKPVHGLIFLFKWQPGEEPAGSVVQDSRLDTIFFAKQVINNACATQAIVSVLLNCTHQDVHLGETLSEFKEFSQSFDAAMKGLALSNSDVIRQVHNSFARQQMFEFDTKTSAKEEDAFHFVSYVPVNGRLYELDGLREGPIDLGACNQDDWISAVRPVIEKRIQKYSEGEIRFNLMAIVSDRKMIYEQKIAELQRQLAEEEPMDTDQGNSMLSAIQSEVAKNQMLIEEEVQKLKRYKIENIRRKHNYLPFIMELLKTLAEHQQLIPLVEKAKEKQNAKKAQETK
# In short: as §1
# USP10 = USP10 (UniProt Q14694)
# In short: as §1
# USP15 = biological target: T6, USP15 (UniProt Q9Y4E8)
# T6 sequence (whole entry): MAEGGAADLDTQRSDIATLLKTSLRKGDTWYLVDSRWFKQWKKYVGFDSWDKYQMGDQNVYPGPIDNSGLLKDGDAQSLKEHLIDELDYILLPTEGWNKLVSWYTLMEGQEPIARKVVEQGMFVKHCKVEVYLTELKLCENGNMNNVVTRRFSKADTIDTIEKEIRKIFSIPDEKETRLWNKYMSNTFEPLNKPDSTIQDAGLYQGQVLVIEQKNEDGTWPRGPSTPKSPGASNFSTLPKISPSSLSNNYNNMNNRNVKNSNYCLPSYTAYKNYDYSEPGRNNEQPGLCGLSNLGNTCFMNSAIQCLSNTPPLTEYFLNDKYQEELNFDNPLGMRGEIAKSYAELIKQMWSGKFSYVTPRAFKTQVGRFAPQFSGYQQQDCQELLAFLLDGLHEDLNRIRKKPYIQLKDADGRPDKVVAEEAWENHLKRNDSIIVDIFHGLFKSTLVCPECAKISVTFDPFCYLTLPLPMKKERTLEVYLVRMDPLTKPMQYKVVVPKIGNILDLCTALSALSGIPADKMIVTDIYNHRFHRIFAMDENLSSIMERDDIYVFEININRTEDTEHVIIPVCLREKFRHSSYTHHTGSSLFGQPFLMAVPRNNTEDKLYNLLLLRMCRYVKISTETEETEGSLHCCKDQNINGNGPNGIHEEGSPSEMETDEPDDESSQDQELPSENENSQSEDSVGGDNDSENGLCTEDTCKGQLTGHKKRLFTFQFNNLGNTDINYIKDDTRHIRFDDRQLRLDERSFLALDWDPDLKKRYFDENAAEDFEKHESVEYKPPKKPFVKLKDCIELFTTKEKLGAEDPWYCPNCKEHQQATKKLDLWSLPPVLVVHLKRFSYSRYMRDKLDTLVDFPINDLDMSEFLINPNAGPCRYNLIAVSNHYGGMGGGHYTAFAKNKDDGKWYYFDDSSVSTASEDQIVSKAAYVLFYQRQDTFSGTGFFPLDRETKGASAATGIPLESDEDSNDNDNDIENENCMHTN
# In short: as §1
# USP16 = USP16 (UniProt Q9Y5T5)
# In short: as §1
# USP10, sequence (Q14694 whole entry): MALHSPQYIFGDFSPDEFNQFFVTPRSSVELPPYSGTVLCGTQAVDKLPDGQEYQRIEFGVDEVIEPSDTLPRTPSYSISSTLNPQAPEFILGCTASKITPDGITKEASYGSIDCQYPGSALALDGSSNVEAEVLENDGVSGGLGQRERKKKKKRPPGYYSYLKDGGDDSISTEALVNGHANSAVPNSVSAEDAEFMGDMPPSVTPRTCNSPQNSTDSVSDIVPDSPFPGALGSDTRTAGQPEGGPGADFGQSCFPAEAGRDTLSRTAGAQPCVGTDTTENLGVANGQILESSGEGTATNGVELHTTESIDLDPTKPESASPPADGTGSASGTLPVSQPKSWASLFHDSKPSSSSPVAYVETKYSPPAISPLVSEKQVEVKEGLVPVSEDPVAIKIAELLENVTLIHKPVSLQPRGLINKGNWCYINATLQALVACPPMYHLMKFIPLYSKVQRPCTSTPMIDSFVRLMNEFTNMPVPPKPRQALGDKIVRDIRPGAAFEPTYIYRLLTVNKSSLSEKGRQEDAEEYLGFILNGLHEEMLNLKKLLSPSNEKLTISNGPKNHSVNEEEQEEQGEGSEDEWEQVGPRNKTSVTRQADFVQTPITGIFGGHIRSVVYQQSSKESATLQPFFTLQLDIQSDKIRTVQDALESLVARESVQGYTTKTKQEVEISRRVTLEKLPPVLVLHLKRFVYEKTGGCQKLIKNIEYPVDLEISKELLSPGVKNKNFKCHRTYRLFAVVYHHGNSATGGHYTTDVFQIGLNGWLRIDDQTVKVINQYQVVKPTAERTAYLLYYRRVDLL
# USP16, sequence (Q9Y5T5 whole entry, looked up): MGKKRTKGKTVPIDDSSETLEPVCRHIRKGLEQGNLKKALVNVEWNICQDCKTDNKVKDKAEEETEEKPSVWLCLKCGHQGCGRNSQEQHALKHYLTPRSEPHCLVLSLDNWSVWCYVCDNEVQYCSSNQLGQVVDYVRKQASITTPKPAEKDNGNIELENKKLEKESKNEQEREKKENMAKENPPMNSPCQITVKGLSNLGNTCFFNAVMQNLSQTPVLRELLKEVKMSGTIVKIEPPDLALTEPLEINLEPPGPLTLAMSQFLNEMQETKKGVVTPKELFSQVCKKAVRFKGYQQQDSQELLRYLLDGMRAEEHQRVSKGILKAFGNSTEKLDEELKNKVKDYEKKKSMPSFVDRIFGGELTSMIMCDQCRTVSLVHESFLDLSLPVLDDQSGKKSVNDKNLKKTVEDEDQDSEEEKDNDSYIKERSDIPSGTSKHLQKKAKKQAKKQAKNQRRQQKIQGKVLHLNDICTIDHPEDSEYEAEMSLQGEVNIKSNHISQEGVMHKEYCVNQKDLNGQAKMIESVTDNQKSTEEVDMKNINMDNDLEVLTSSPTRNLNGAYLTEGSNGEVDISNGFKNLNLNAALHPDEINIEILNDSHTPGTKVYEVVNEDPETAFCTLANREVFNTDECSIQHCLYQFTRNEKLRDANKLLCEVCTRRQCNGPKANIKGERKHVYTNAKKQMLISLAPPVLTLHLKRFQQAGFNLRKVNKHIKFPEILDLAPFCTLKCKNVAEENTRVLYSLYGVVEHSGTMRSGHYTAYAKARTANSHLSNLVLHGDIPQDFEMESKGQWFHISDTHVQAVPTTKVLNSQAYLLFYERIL
# UCHL1, sequence (P09936 whole entry, looked up): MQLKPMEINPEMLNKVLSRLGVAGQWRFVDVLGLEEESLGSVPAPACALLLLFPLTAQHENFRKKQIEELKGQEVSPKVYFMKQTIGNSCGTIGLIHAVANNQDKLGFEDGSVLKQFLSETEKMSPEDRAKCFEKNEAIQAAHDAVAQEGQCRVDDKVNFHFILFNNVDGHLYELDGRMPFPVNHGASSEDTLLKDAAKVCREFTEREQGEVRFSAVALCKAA
smiles,measurement,setting,value
O=C(CCl)Nc1nnc(CC(F)(F)F)o1,log2 ratio of Biotin-Ahx-Ub-VS probe labelling,OTUD6B,-0.105
same,log2 ratio of Biotin-Ahx-Ub-VS probe labelling,OTUD7B,-0.451
same,log2 ratio of Biotin-Ahx-Ub-VS probe labelling,PRPF8,0.0577
same,log2 ratio of Biotin-Ahx-Ub-VS probe labelling,PSMD7,-0.157
same,log2 ratio of Biotin-Ahx-Ub-VS probe labelling,UCHL1,-1.5 (active)
same,log2 ratio of Biotin-Ahx-Ub-VS probe labelling,UCHL3,-0.128
same,log2 ratio of Biotin-Ahx-Ub-VS probe labelling,UCHL5,-0.204
same,log2 ratio of Biotin-Ahx-Ub-VS probe labelling,USP10,-0.0274
same,log2 ratio of Biotin-Ahx-Ub-VS probe labelling,USP15,-0.341
same,log2 ratio of Biotin-Ahx-Ub-VS probe labelling,USP16,0.0973
